Where a name gives a salt, the structure may show the parent alone. Whole data set: some 2,000 compounds, median “fractional viability relative to vehicle” near 0.91, cut for the lowest 2% near 0.045. The full list was thinned out, with the lowest values kept by preference.
System: TYKNU
Experiment: fractional viability relative to vehicle; TYKNU is a high-grade serous ovarian cancer line; higher = less growth inhibition
Settings: 72 h
Method in brief: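 TYKNU control cells or lentiCRISPRv2 knockout derivatives were plated at 500 cells per well in duplicate into drug-stamped 384-well plates holding a ~2100-compound library at 2 or 10 μM. Culture was in RPMI 1640 with 10% FBS at 37 °C in 5% CO2, with 72 h of drug treatment. Viability was measured by Cell Titer Glo luminescence, and the averaged duplicate treatment wells were normalised to duplicate control wells at the same plate position.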

[1] = 2uM, genotype: DNM1L knockout (sgDNM1L #1)
[2] = 2uM, genotype: sgCTRLA1 (non-targeting control)
[3] = 10uM, genotype: DNM1L knockout (sgDNM1L #1)
[4] = 10uM, genotype: sgCTRLA1 (non-targeting control)

| SMILES | fractional viability [1] | fractional viability [2] | fractional viability [3] | fractional viability [4] |
| --- | --- | --- | --- | --- |
| C[C@@H]1CC[C@@]2(OC1)O[C@H]1C[C@H]3[C@@H]4CC=C5C[C@@H](O[C@@H]6O[C@H](CO)[C@@H](O[C@@H]7O[C@@H](C)[C@H](O)[C@@H](O)[C@H]7O)[C@H](O)[C@H]6O[C@@H]6O[C@@H](C)[C@H](O)[C@@H](O)[C@H]6O)CC[C@]5(C)[C@H]4CC[C@]3(C)[C@H]1[C@@H]2C [Dioscin] | 0.0559 | 0.0816 | 0.0468 | 0.0196 |
| Cc1cc2c(C(C)C)c(O)c(O)c(C=O)c2c(O)c1-c1c(C)cc2c(C(C)C)c(O)c(O)c(C=O)c2c1O [Gossypol] | 0.9 | 1.04 | 0.253 | 0.247 |
| CCN(Cc1ccc(Cl)nc1)/C(=C/[N+](=O)[O-])NC [Nitenpyram] | 0.733 | 1.08 | 0.638 | 0.862 |
| Cc1ccc(-n2nccn2)c(C(=O)N2CCN(c3nc4cc(Cl)ccc4o3)CC[C@H]2C)c1 [Suvorexant (MK-4305)] | 0.969 | 1.14 | 0.861 | 1.04 |
| CC(C)=CCC[C@]1(C)C=Cc2c(O)c3c(c(CC=C(C)C)c2O1)O[C@]12C(=C[C@@H]4C[C@H]1C(C)(C)O[C@@]2(C/C=C(/C)C(=O)O)C4=O)C3=O [Gambogic Acid] | 0.068 | 0.0361 | 0.0214 | 0.00876 |
| CN(C)Cc1c[nH]c2ccccc12 [Gramine] | 0.908 | 1.14 | 0.859 | 0.971 |
| [O-][n+]1ccccc1[S-].[O-][n+]1ccccc1[S-].[Zn+2] [Zinc Pyrithione] | 0.0424 | 0.0207 | 0.0251 | 0.0128 |
| Cc1sc2c(c1C)C(c1ccc(Cl)cc1)=N[C@@H](CC(N)=O)c1nnc(C)n1-2 | 0.35 | 0.412 | 0.319 | 0.408 |
| c1ccc([C@@H]2C[C@H]2NC2CCNCC2)cc1 | 0.728 | 0.964 | 0.712 | 0.824 |
| CC(=O)Nc1ccc(Cc2ccc(NC(C)=O)cc2)cc1 | 0.759 | 0.99 | 0.747 | 0.791 |
| O=C(O[C@H]1C[C@H]2CC[C@@H](C1)[N+]21CCCC1)C(O)(c1ccccc1)c1ccccc1 [Trospium chloride] | 0.962 | 1.06 | 0.908 | 1.09 |
| Cc1cccc(Cc2c[nH]cn2)c1C [Detomidine HCl] | 1.07 | 1.01 | 0.798 | 1.1 |
| CN[C@@H]1C[C@H]2O[C@@](C)([C@@H]1OC)n1c3ccccc3c3c4c(c5c6ccccc6n2c5c31)C(=O)NC4 [Staurosporine] | 0.092 | 0.066 | 0.0336 | 0.0269 |
| Cn1c(COP(=O)(NCCBr)NCCBr)cnc1[N+](=O)[O-] | 1.47 | 1.27 | 0.89 | 1.27 |
| CCN(CC)C(=O)c1ccc(C2=CC3(CCNCC3)Oc3cccc(O)c32)cc1 | 1.05 | 1.03 | 0.914 | 0.931 |
| C[C@@H]1O[C@@H](O[C@H]2C[C@@H](O)[C@]3(CO)[C@H]4[C@H](O)C[C@]5(C)[C@@H](C6=CC(=O)OC6)CC[C@]5(O)[C@@H]4CC[C@]3(O)C2)[C@H](O)[C@H](O)[C@H]1O [Ouabain] | 0.05 | 0.0369 | 0.0346 | 0.0311 |
| N#C[C@H](O[C@@H]1O[C@H](C(=O)O)[C@@H](O)[C@H](O)[C@H]1O)c1ccccc1 [Laetrile] | 0.984 | 1.23 | 0.709 | 1.16 |
| COc1cc(-n2c(=S)[nH]c3ccccc3c2=O)c(Cl)cc1Cl [Mdivi-1] | 0.879 | 0.994 | 0.654 | 0.851 |
| Cc1cccc(C)c1NC(=O)CN1CCCC1=O [Nefiracetam] | 0.909 | 1.08 | 1.02 | 1.16 |
| CC(C)N(CCNC(=O)CN1CCCC1=O)C(C)C [Pramiracetam] | 0.94 | 1.16 | 0.882 | 1.02 |
| C[C@@H]1[C@H](O)[C@@H](C)/C=C/C=C/CC/C=C/C=C/C=C/C=C/[C@H](O[C@H]2O[C@@H](C)[C@H](O)[C@@H](N)[C@H]2O)C[C@@H]2O[C@](O)(C[C@@H](O)[C@H](O)CC[C@@H](O)C[C@@H](O)C[C@@H](O)CC(=O)O[C@H]1C)C[C@H](O)[C@H]2C(=O)O [Nystatin (Fungicidin)] | 0.929 | 1.11 | 0.854 | 1.03 |
| O=C(O)c1nn(Cc2ccc(Cl)cc2Cl)c2ccccc12 [Lonidamine] | 0.961 | 1.06 | 0.87 | 1.16 |
| Cc1sc2c(c1C)C(c1ccc(Cl)cc1)=N[C@@H](CC(=O)OC(C)(C)C)c1nnc(C)n1-2 | 0.37 | 0.516 | 0.278 | 0.394 |
| O=C(O)CNC(=O)c1c(O)c2ccccc2n(Cc2ccccc2)c1=O | 1.04 | 1.17 | 0.762 | 1 |
| O=c1[nH]c2ccc(Cl)cc2c(N[C@@H]2CN3CCC2CC3)c1-c1nc2ccccc2[nH]1 | 0.154 | 0.195 | 0.0777 | 0.0446 |
| O=S(=O)(CC1CS1)c1ccc(Oc2ccccc2)cc1 (centres undefined) | 0.744 | 0.851 | 0.163 | 0.172 |

| SMILES | fractional viability [1] | fractional viability [2] | fractional viability [3] | fractional viability [4] |
| --- | --- | --- | --- | --- |
| C[C@](O)(COc1ccc(C#N)cc1)C(=O)Nc1ccc(C#N)c(C(F)(F)F)c1 | 1 | 1.13 | 0.879 | 1.03 |
| CCN1CCN(C(=O)Cc2ccc(Nc3ncc(F)c(Nc4ccc(C(=O)Nc5ccccc5Cl)cc4)n3)cc2)CC1 [Aurora A Inhibitor I] | 0.904 | 0.926 | 0.0479 | 0.0775 |
| NC(=O)CN1CC(O)CC1=O (centres undefined) [Oxiracetam] | 0.755 | 1.16 | 0.688 | 0.976 |
| C#C[C@]1(O)C=C[C@H]2[C@@H]3CCC4=CC(=O)CC[C@@H]4[C@H]3CC[C@@]21CC [Gestodene] | 1.13 | 1.04 | 0.861 | 0.945 |
| CC1=C(O)C(=O)C=C2C1=CC=C1[C@@]2(C)CC[C@@]2(C)[C@@H]3C[C@](C)(C(=O)O)CC[C@]3(C)CC[C@]12C [Celastrol] | 0.0457 | 0.0557 | 0.0154 | 0.0139 |
| CC(C)(C)c1cc(C=C(C#N)C#N)cc(Br)c1O | 1.21 | 1.08 | 1.09 | 0.939 |
| CCOc1ccccc1-n1c(C(C)N2CCN(C(=O)COc3ccc(Cl)cc3)CC2)nc2ccccc2c1=O (centres undefined) [Erastin] | 0.123 | 0.0716 | 0.0411 | 0.0416 |
| O=[N+]([O-])/C=C/c1ccc2c(c1)OCO2 | 0.362 | 0.336 | 0.0604 | 0.0474 |
| Cc1cccc(C(C)c2c[nH]cn2)c1C (centres undefined) [Medetomidine HCl] | 1.09 | 1.09 | 0.755 | 1.03 |
| O=[N+]([O-])c1ncc[nH]1 [Azomycin] | 0.753 | 1.09 | 0.757 | 0.975 |
| CC[C@H](C)[C@@H]([C@@H](CC(=O)N1CCC[C@H]1[C@H](OC)[C@@H](C)C(=O)N[C@H](C)[C@@H](O)c1ccccc1)OC)N(C)C(=O)[C@@H](NC(=O)[C@@H](NC)C(C)C)C(C)C [Monomethyl auristatin E (MMAE)] | 0.0977 | 0.0889 | 0.0769 | 0.0612 |
| Cc1cccc([C@H](C)c2c[nH]cn2)c1C [Dexmedetomidine] | 1.06 | 1.23 | 0.8 | 1.05 |
| CCCCCCCCCCCCCCCC[n+]1ccccc1 [Cetylpyridinium Chloride] | 0.216 | 0.196 | 0.0152 | 0.0105 |
| Cc1ccccc1-n1c(Cn2ncc3c(N)ncnc32)nc2cccc(C)c2c1=O | 0.87 | 1.14 | 0.731 | 1.15 |
| CCc1c(C(=O)C(N)=O)c2c(OCC(=O)O)cccc2n1Cc1ccccc1 | 1.09 | 1.02 | 0.94 | 0.973 |
| Cn1cc(C2=C(c3cn(C4CCN(Cc5ccccn5)CC4)c4ccccc34)C(=O)NC2=O)c2ccccc21 | 0.952 | 0.961 | 0.948 | 0.916 |
| Cc1cc(C(C#N)c2ccc(Cl)cc2)c(Cl)cc1NC(=O)c1cc(I)cc(I)c1O (centres undefined) [Closantel] | 1.13 | 1.17 | 0.948 | 1.1 |
| Cc1cc(C(C#N)c2ccc(Cl)cc2)c(Cl)cc1NC(=O)c1cc(I)cc(I)c1O (centres undefined) [Closantel Sodium] | 0.98 | 1.19 | 0.879 | 0.97 |
| COc1ccc(C[C@H]2NC[C@H](O)[C@H]2OC(C)=O)cc1 [Anisomycin] | 0.109 | 0.0785 | 0.118 | 0.0319 |
| COc1cc(C)[nH]c(=O)c1CNC(=O)c1c(C)n([C@H](C)C2CCOCC2)c2ccccc12 | 0.85 | 0.972 | 0.755 | 0.698 |
| CCc1cc2c(s1)-n1c(C)nnc1CN=C2c1ccccc1Cl [Etizolam] | 0.778 | 1 | 0.707 | 0.96 |
| CC(C)(C)[C@]1(O)CC2OC(=O)CC23C(=O)OC2OC(=O)[C@H](O)C231 (some centres undefined) [Bilobalide] | 0.854 | 1.09 | 0.975 | 1.11 |
| O=C1CCC[C@@H]2[C@H]3CCCN4CCC[C@@H](CN12)[C@@H]34 [(+)-Matrine] | 0.865 | 1.03 | 0.795 | 1 |
| COc1cc([C@@H]2c3cc4c(cc3[C@H](O)[C@H]3COC(=O)[C@@H]23)OCO4)cc(OC)c1OC [Picropodophyllin (PPP)] | 0.139 | 0.142 | 0.121 | 0.0713 |
| O=C(NCC1CCOCC1)c1cnc(Nc2ccc(Cl)cc2Cl)nc1C(F)(F)F | 1.03 | 1.32 | 0.768 | 1.19 |

Source: the supplement of paper PMC5919970
